Inconclusive results are not listed. A call without a number means that no potency is given here. Activity calls are given as the source filed them. Calls follow the shape of the dose curve; as a rule, active = well fitted curve in the direction sought with a large enough effect; inconclusive = small, poorly fitted or top-dose-only effect, or another doubt; inactive = no such curve, though single readings can be large; an effect the other way counts as inactive or inconclusive.
Assays:
[1] = Cell Viability - LYMP1-003 - Assay at 24 hr (AID 963)
Summary of the method: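 Human lymphoblastoid LYMP1-003 cells (2500/well) were rested 5 hr at 37 C, then exposed to compounds in complete medium for 24 hr at 37 C. Cellular ATP was quantified by CellTiter-Glo luminescence, and AC50 values came from Hill fits of concentration-response data.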

[2] = Cell Viability - LYMP1-003 - Assay at 40 hr (AID 964); also: nearly all actives have a fitted effect of over 60% in size; also: potency is read from the fitted curve at half-maximal effect
Summary of the method: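 Human lymphoblastoid LYMP1-003 cells, 2500/well in complete medium, rested 5 hr at 37 C, then exposed to compounds for 40 hr at 37 C. Viability read as intracellular ATP by CellTiter-Glo luminescence; AC50 from Hill fits of concentration-response data.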

[3] = Cell Viability - LYMP2-003 (AID 965);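 also: cells exposed to compounds for 24 h before reading; nearly all actives have a fitted effect of over 50% in size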; also: potency is read from the fitted curve at half-maximal effect
Summary of the method: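 CellTiter-Glo luminescence quantified ATP loss after 24 h compound treatment of LYMP2-003 lymphoblastoid cells at 37 C. Titration series were fitted with the standard Hill equation to give AC50.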

[4] = Cell Viability - LYMP2-004 (AID 966); also: nearly all actives have a fitted effect of over 65% in size; also: potency is read from the fitted curve at half-maximal effect
Summary of the method: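 Human lymphoblastoid cells (2500/well) in complete medium were treated with compounds for 24 hr at 37 C, then intracellular ATP was measured by CellTiter-Glo luminescence. AC50 values came from Hill-equation fits of concentration-response data.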

[5] = Cell Viability - LYMP2-005 (AID 967); also: potency is read from the fitted curve at half-maximal effect
Summary of the method: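 LYMP2-005 human lymphoblastoid cells (2500/well) were treated with compounds for 24 h at 37 C. Intracellular ATP was then measured by CellTiter-Glo luminescence after 30 min at room temperature. AC50 values came from Hill-equation fits of qHTS concentration-response data.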

[6] = Cell Viability - LYMP2-009 (AID 968); also: nearly all actives have a fitted effect of over 55% in size; also: potency is read from the fitted curve at half-maximal effect
[7] = Cell Viability - LYMP2-011 (AID 969); also: nearly all actives have a fitted effect of over 60% in size; also: potency is read from the fitted curve at half-maximal effect
Summary of the method: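 Human lymphoblastoid cells (2500/well) were plated in complete medium, preincubated 5 hr at 37 C, then exposed to compounds for 24 hr at 37 C. Intracellular ATP was read by CellTiter-Glo luminescence, and AC50 came from Hill-equation concentration-response fits.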

[8] = Cell Viability - LYMP2-013 (AID 970); also: nearly all actives have a fitted effect of over 55% in size; also: potency is read from the fitted curve at half-maximal effect
Summary of the method: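 Human lymphoblastoid cells, 2500/well, were preincubated 5 hr at 37 C, then treated with compounds for 24 hr at 37 C in complete medium. Intracellular ATP was read by CellTiter-Glo luminescence; AC50 from Hill-equation fits of concentration-response data.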

[9] = Cell Viability - LYMP2-015 (AID 971); also: nearly all actives have a fitted effect of over 55% in size; also: potency is read from the fitted curve at half-maximal effect
Summary of the method: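 Human lymphoblastoid cells (2500/well) in complete medium were preincubated 5 hr at 37 C, then compound-treated 24 hr at 37 C. Intracellular ATP was read by CellTiter-Glo luminescence after 30 min at room temperature; AC50 came from Hill-equation concentration-response fits.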

[10] = Cell Viability - LYMP2-017 (AID 972); also: nearly all actives have a fitted effect of over 55% in size; also: potency is read from the fitted curve at half-maximal effect
Summary of the method: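 Human lymphoblastoid cells (2500/well) were seeded in complete medium, held 5 hr at 37 C, then exposed to compounds for 24 hr at 37 C. Intracellular ATP was read by CellTiter-Glo luminescence after 30 min at room temperature, with AC50 values from Hill-equation fits.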

[11] = Cell Viability - LYMP2-019 (AID 973); also: nearly all actives have a fitted effect of over 55% in size; also: potency is read from the fitted curve at half-maximal effect
Summary of the method: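 Human lymphoblastoid cells were seeded at 2500 cells/well, preincubated 5 hr at 37 C, then exposed to compounds for 24 hr at 37 C in complete medium. Intracellular ATP was measured by CellTiter-Glo luminescence; AC50 from Hill fits.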

[12] = Cell Viability - LYMP2-021 (AID 974); also: potency is read from the fitted curve at half-maximal effect
Summary of the method: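 Human lymphoblastoid cells (2500/well) were preincubated 5 hr at 37 C, then exposed to compounds for 24 hr at 37 C in complete medium. Intracellular ATP was read by CellTiter-Glo luminescence; AC50 came from Hill-equation fits of concentration-response data.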

[13] = Cell Viability - LYMP2-023 (AID 975); also: nearly all actives have a fitted effect of over 55% in size; also: potency is read from the fitted curve at half-maximal effect
Summary of the method: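 Human lymphoblastoid cells (2500/well) were preincubated 5 hr at 37 C, then exposed to compounds for 24 hr at 37 C in complete medium. Cellular ATP was read by CellTiter-Glo luminescence, and AC50 came from Hill-equation fits.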

[14] = Cell Viability - LYMP2-025 (AID 976); also: potency is read from the fitted curve at half-maximal effect
Summary of the method: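 Human lymphoblastoid LYMP2-025 cells (2500/well) were pre-incubated 5 hr at 37 C, then treated with compounds for 24 hr at 37 C in complete medium. Viability was read as intracellular ATP by CellTiter-Glo luminescence; AC50 from Hill fits.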

[15] = Cell Viability - LYMP2-002 (AID 977);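 also: compound exposure lasted 24 h at 37 °C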; also: potency is read from the fitted curve at half-maximal effect
Summary of the method: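 Human lymphoblastoid LYMP2-002 cells, 2500 per well, exposed to compounds for 24 h at 37 C in complete medium; viability read as intracellular ATP by CellTiter-Glo luminescence, AC50 from Hill fits.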

[16] = Cell Viability - LYMP2-006 (AID 978); also: nearly all actives have a fitted effect of over 60% in size; also: potency is read from the fitted curve at half-maximal effect
Summary of the method: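 Potency values are Hill-fit AC50s for decreases in intracellular ATP (CellTiter-Glo luminescence). LYMP2-006 lymphoblastoid cells, 2500 per well, were exposed to compound in complete culture medium for 24 hr at 37 C.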

[17] = Cell Viability - LYMP2-007 (AID 979);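 also: cells exposed to compound for 24 h before reading; nearly all actives have a fitted effect of over 60% in size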; also: potency is read from the fitted curve at half-maximal effect
Summary of the method: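 Human lymphoblastoid cells (2500/well) were plated in complete medium, incubated 5 hr at 37 C, then exposed to compounds for 24 hr at 37 C. Intracellular ATP was read by CellTiter-Glo luminescence after 30 min at room temperature; AC50 from Hill fits.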

[18] = Cell Viability - LYMP2-008 (AID 980); also: nearly all actives have a fitted effect of over 60% in size; also: potency is read from the fitted curve at half-maximal effect
Summary of the method: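 Human lymphoblastoid cells (2500/well) were plated, held 5 hr at 37 C, then exposed to compounds for 24 hr at 37 C in complete medium. Intracellular ATP was read by CellTiter-Glo luminescence; AC50 from Hill-fitted concentration-response.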

[19] = Cell Viability - LYMP2-010 (AID 981); also: nearly all actives have a fitted effect of over 55% in size; also: potency is read from the fitted curve at half-maximal effect
Summary of the method: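 Human lymphoblastoid LYMP2-010 cells (2500/well) were preincubated 5 hr at 37 C, then exposed to compounds for 24 hr at 37 C in complete medium. Intracellular ATP was measured by CellTiter-Glo luminescence after 30 min at room temperature; AC50 from Hill-fitted concentration-response.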

[20] = Cell Viability - LYMP2-012 (AID 982); also: potency is read from the fitted curve at half-maximal effect

Row | SMILES | outcome [1] | Potency [2] | Potency [3] | Potency [4] | Potency [5] | Potency [6] | Potency [7] | Potency [8] | Potency [9] | Potency [10] | Potency [11] | Potency [12] | Potency [13] | Potency [14] | Potency [15] | Potency [16] | Potency [17] | Potency [18] | Potency [19] | Potency [20]
1 | O=S(=O)(O)O | inactive | inactive | inactive | inactive | inactive | inactive | inactive | inactive | inactive | inactive | inactive | inactive | inactive | inactive | inactive | inactive | inactive | inactive | inactive | inactive
2 | CC1=C(/C=C/C(C)=C/C=C/C(C)=C/CO)C(C)(C)CCC1 | inactive | – | 50.1 µM (active) | 39.8 µM (active) | 50.1 µM (active) | – | – | – | – | – | – | – | – | inactive | inactive | inactive | – | – | 50.1 µM (active) | 50.1 µM (active)
3 | O=CCCCC=O | inactive | inactive | 39.8 µM (active) | 25.1 µM (active) | – | 25.1 µM (active) | 20 µM (active) | 20 µM (active) | 15.8 µM (active) | 20 µM (active) | 25.1 µM (active) | 15.8 µM (active) | 25.1 µM (active) | 39.8 µM (active) | 31.6 µM (active) | 25.1 µM (active) | 20 µM (active) | 25.1 µM (active) | 20 µM (active) | 15.8 µM (active)
4 | CCCCC/C=C\C/C=C\CCCCCCCC(=O)O | inactive | inactive | inactive | inactive | – | inactive | inactive | inactive | inactive | inactive | inactive | inactive | inactive | inactive | inactive | inactive | inactive | inactive | – | inactive
5 | Nc1ccn([C@H]2CS[C@@H](CO)O2)c(=O)n1 | inactive | inactive | inactive | inactive | inactive | inactive | inactive | inactive | inactive | inactive | inactive | inactive | inactive | inactive | inactive | inactive | inactive | inactive | inactive | inactive
6 | CCOC(C)=O | inactive | inactive | inactive | inactive | inactive | inactive | inactive | inactive | inactive | inactive | inactive | inactive | inactive | inactive | inactive | inactive | inactive | inactive | inactive | inactive
7 | O=C(O)CCC(=O)C(=O)O | inactive | inactive | inactive | inactive | inactive | inactive | inactive | inactive | inactive | inactive | inactive | inactive | inactive | inactive | inactive | inactive | inactive | inactive | inactive | inactive
8 | CCOc1ccc2c(c1)C(C)=CC(C)(C)N2 | inactive | – | inactive | inactive | inactive | inactive | inactive | inactive | inactive | inactive | inactive | inactive | inactive | inactive | inactive | inactive | inactive | inactive | – | –
9 | CCCCCCCC/C=C\CCCCCCCC(=O)O | inactive | inactive | inactive | inactive | inactive | inactive | inactive | inactive | inactive | inactive | inactive | inactive | inactive | inactive | inactive | inactive | inactive | inactive | inactive | inactive
10 | CC(C)=O | inactive | inactive | inactive | inactive | inactive | inactive | inactive | inactive | inactive | inactive | inactive | inactive | inactive | inactive | inactive | inactive | inactive | inactive | inactive | inactive
11 | Cc1ccccc1 | inactive | inactive | inactive | – | inactive | inactive | inactive | inactive | inactive | inactive | inactive | inactive | inactive | – | inactive | inactive | inactive | inactive | inactive | inactive
12 | CC1=C2[C@@H]([C@H](C)CC[C@H]2/C=C(\C)C(=O)O)[C@H](O)C1 | inactive | inactive | inactive | inactive | inactive | inactive | inactive | inactive | inactive | inactive | inactive | inactive | inactive | inactive | inactive | inactive | inactive | inactive | inactive | inactive
13 | CCCCCCCC(=O)O | inactive | inactive | inactive | inactive | inactive | inactive | inactive | inactive | inactive | inactive | inactive | inactive | inactive | inactive | inactive | inactive | inactive | inactive | inactive | inactive
14 | IC(I)I | inactive | inactive | inactive | inactive | inactive | inactive | inactive | inactive | inactive | inactive | inactive | inactive | inactive | inactive | inactive | inactive | inactive | inactive | inactive | inactive
15 | CC(O)CO (stereo unspecified) | inactive | inactive | inactive | inactive | inactive | inactive | inactive | inactive | inactive | inactive | inactive | inactive | inactive | inactive | inactive | inactive | inactive | inactive | inactive | inactive
16 | CC(C)(C)NC(=O)[C@@H]1C[C@@H]2CCCC[C@@H]2CN1C[C@@H](O)[C@H](Cc1ccccc1)NC(=O)[C@H](CC(N)=O)NC(=O)c1ccc2ccccc2n1 | – | 50.1 µM (active) | – | – | – | – | – | – | – | – | – | – | – | inactive | – | – | – | 50.1 µM (active) | 50.1 µM (active) | 50.1 µM (active)
